The panel holds about 79,000 compounds, 15% with a hit somewhere; the sample as a whole holds those more often. Unmarked numbers belong to inactive results. The source made the active and inactive calls. Cut-off read from the data, not from the text of the source: active = growth inhibition above about 70%; inactive = the rest.
Key:
[1] = NCI Yeast Anticancer Drug Screen. Data for the rad50 strain (AID 155);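 note: 0% = growth of vehicle-only cultures of the same strain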; conditions: S. cerevisiae rad50 strain growth inhibition, stronger effect = higher value; at 50.0 µM unless noted
Outline: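 Cells are treated with compound, grown, and their growth is then scored against vehicle-only cultures of the same repair-deficient yeast strain.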

[2] = NCI Yeast Anticancer Drug Screen. Data for the mec2-1 strain (AID 157); conditions: S. cerevisiae mec2-1 strain, stronger effect = higher value; at 50.0 µM unless noted
Outline: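 Readout is yeast growth inhibition, normalised to vehicle-treated controls, in the mec2-1 strain exposed to compound.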

[3] = NCI Yeast Anticancer Drug Screen. Data for the sgs1 mgt1 strain (AID 161);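 note: 0% = growth of cultures given vehicle only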; conditions: S. cerevisiae sgs1 mgt1 strain, stronger effect = higher value; at 50.0 µM unless noted
Outline: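 Percent growth inhibition was derived by comparing compound-exposed mutant yeast with vehicle-exposed cultures. The strain carries alterations in DNA damage repair.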

[4] = NCI Yeast Anticancer Drug Screen. Data for the cln2 rad14 strain (AID 165);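 note: 0% = growth equal to vehicle treated cultures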; conditions: S. cerevisiae cln2 rad14 strain, stronger effect = higher value; at 50.0 µM unless noted
Outline: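 Relative to vehicle controls, growth inhibition of compound-treated cln2 rad14 yeast was recorded.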

[5] = NCI Yeast Anticancer Drug Screen. Data for the bub3 strain (AID 167); conditions: S. cerevisiae bub3 mutant strain, stronger effect = higher value; at 50.0 µM unless noted
Outline: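 Part of a panel of yeast mutants defective in DNA damage repair or cell cycle regulation. Each strain is grown with compound, and inhibition is calculated relative to solvent-treated cultures.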

[6] = NCI Yeast Anticancer Drug Screen. Data for the mlh1 rad18 strain (AID 175); conditions: S. cerevisiae mlh1 rad18 strain growth inhibition, stronger effect = higher value; at 50.0 µM unless noted
Outline: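 Test agents were incubated with a yeast strain of defined genotype (DNA damage repair defect). Inhibition of growth was derived by comparison with vehicle-exposed cultures.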

Row | SMILES | growth inhibition [1] | growth inhibition [2] | growth inhibition [3] | growth inhibition [4] | growth inhibition [5] | growth inhibition [6]
1 | COCS(=O)(=O)c1ccccc1 | 2.55% | -6.1% | 11.8% | 14.3% | 6.55% | 0.15%
2 | CN(C)N1C(=O)S/C(=C\c2ccc([N+](=O)[O-])cc2)C1=O | -24.4% | -14.3% | 1.15% | 6.3% | -4.1% | -16.2%
3 | CCO[C@@H]1OC(=O)[C@H]2C(c3ccccc3)=NO[C@@H]12 | -13.2% | -22.4% | -9.7% | 7.55% | 13.7% | -4.15%
4 | CCC(=O)Cc1nc2n(c1O)/C(=N/C(=O)Nc1ccc(Cl)cc1)N=N2 | -2.05% | -7.5% | -2.9% | -35.8% | -15.2% | 11.6%
5 | O=C(N(O)c1ccccc1Cl)C(O)(c1ccccc1)c1ccccc1 | 28.2% | 16.6% | 59.1% | 37% | 31.4% | 75.5% (active)
6 | OC(CN1CCCCC1)c1cc(-c2ccccc2)no1 (centres undefined) | 31.8% | 11.6% | 33.5% | 24.6% | 23.6% | 16.4%
7 | O=P(O)(O)c1ccc(-c2ccc(I)cc2)cc1 | 11.7% | -15.5% | 7.45% | 22.2% | -8.8% | 13.2%
8 | CCOc1cc2c(cc1C(C)c1ccc(O)cc1)OCO2 (centres undefined) | 99.5% (active) | 99.7% (active) | 99.7% (active) | 99.7% (active) | 99.5% (active) | 99.5% (active)
9 | N#CC1C(=O)C(=O)N(c2ccccc2)C1=O (centres undefined) | -6.1% | -6.85% | -24.7% | 3.15% | -1.85% | -6.25%
10 | CC(=O)c1cccc(NC(=O)CCCCCCCCC(=O)Nc2cccc(C(C)=O)c2)c1 | -5.7% | -0.7% | -1.55% | -49.5% | -1.2% | 2.95%
11 | O=C1/C(=N\[O-])C(S(=O)(=O)[O-])=Cc2cc(S(=O)(=O)[O-])cc(O)c21.O=C1/C(=N\[O-])C(S(=O)(=O)[O-])=Cc2cc(S(=O)(=O)[O-])cc(O)c21.[Cu+2] | -1.8% | 8.1% | -0.65% | -11.7% | -2.4% | -19.5%
12 | CCSC(=O)C(F)(F)F | -9.95% | -47.9% | -51.4% | -1.2% | -18.1% | -25.6%
13 | COc1ccccc1C(=O)NCC1CCCN2CCCCC12 (centres undefined) | 6.5% | -6.95% | 14.9% | -6.5% | 0.7% | -45.4%
14 | COc1ccc(-c2oc3c(CC(=O)O)cccc3c(=O)c2OC)cc1 | -8.75% | -15.3% | -25.3% | -14.4% | -12.7% | -12.3%
15 | Cn1c2c(c(=O)c3ccccc31)CC(O)C(C)(C)O2 (centres undefined) | -23.6% | -35.7% | -6.4% | 6% | 3.35% | -2.65%
16 | O=C(N[C@@H](CSSC[C@H](NC(=O)OCc1ccccc1)C(=O)O)C(=O)O)OCc1ccccc1 | 15.6% | 0.85% | 9.2% | -3.65% | 2.7% | 2.55%
17 | Oc1cccc2c1CCCC2 | -1.25% | -12.2% | -37% | -16.4% | -1.85% | -3.9%
18 | CS(=O)(=O)OC1Cc2ccccc2C1 | 12.6% | -0.3% | -2.35% | -6.1% | -5% | 9.9%
19 | O=C(O)c1ccccc1C(=O)Nn1cnnc1 | -7.55% | 1.15% | -25.9% | 17.2% | -8.1% | -0.1%
20 | Cn1cnc2[nH]c(=O)[nH]c(=O)c21 | 3.9% | 12.9% | -8.95% | 1.95% | 8.85% | -0.75%

Row | SMILES | growth inhibition [1] | growth inhibition [2] | growth inhibition [3] | growth inhibition [4] | growth inhibition [5] | growth inhibition [6]
21 | O=C(NCc1ccccc1)C(=O)NCc1ccccc1 | 4.35% | -1.85% | -7.25% | 3.5% | -6.9% | 5%
22 | COc1ccc(CCl)cc1OCc1ccccc1 | -33.7% | -17.8% | -16.7% | -24.4% | -14.7% | -21.2%
23 | CCOc1c(N=Nc2cccc(Cl)c2)c(C)nn1C(N)=S | 20.4% | 3.35% | 9.65% | -25.1% | -15.5% | 19.4%
24 | CCCCNC(=O)c1cc(=O)[nH]c(=O)[nH]1 | 1.5% | -6.55% | 6.6% | 5.6% | -16.1% | 20.1%
25 | Nc1cncnc1N | 35.7% | 7.25% | 31.9% | 16.2% | -18.6% | 26.5%
26 | O=C(O)CNC(=O)CNC(=O)CNC(=O)C(CSC(c1ccccc1)(c1ccccc1)c1ccccc1)NC(=O)OCc1ccccc1 (centres undefined) | 20.4% | 4.5% | -13.7% | 22.1% | 10.7% | 4.9%
27 | C=C1CC(CCCC2CC(=C)C(=O)O2)OC1=O (centres undefined) | 5.8% | 12.9% | -4.1% | -50.7% | -11.2% | 6.15%
28 | O=C1c2ccccc2C(=O)N1CCCCCCS(=O)(=O)Cl | 13.7% | 10.9% | -2.75% | -16.9% | -7.35% | 0.55%
29 | CCCC1N[C@H](C(=O)O)CS1 (some centres undefined) | 15.7% | 7.1% | -1.85% | 7.2% | 10.1% | -3.85%
30 | COc1ccc(C(=O)CCC(=O)O)c(O)c1 | -3.25% | 1.35% | -12.6% | -11.1% | -4.15% | -11.3%
31 | CCOC(=O)c1ccc(NC(=O)Nc2ccc(F)cc2)cc1 | 3.5% | -0.5% | 1% | 12.5% | 32.5% | 5.55%
32 | O=C(O)/C=C(/CC(=O)O)C(=O)O | -34.9% | -11.3% | -17.2% | 0.35% | -27.8% | -7.45%
33 | Cn1nnnc1NCc1ccccc1 | -2.55% | 5.35% | -5.85% | -24.6% | -2% | 5.15%
34 | Clc1cccc(Cl)c1C1SCc2nc3cc4ccccc4cc3n21 (centres undefined) | -1.8% | -12.1% | 24.9% | -0.55% | 14% | 14%
35 | Cc1ccc2cc(-c3ccccc3)[nH]c2c1 | -15.3% | -11.2% | -13.6% | -13.4% | -33.6% | -55%
36 | O=CNc1cccnc1C1OCCO1 | 4.85% | 5.85% | 2% | -13.3% | -4.75% | 7.65%
37 | COC(=O)C(=O)C(C(=O)C=C(C)C)C(=O)C(=O)Nc1ccc(C)cc1C (centres undefined) | -4.9% | -17.5% | -3.55% | 11.2% | -18.6% | -29.6%
38 | O=CC(NC(=O)N(CCCl)N=O)C(O)C(O)C(O)CO (centres undefined) | -8% | -2.3% | 2.15% | -1.7% | -4.95% | 5.75%
39 | CCOC(=O)c1ccc(NC(=S)NC(=O)C(C)Oc2ccccc2)cc1 (centres undefined) | -10.9% | 40% | 44.8% | -21.2% | 37.8% | 25.2%

— PubChem BioAssay (NCI)
